The list is not random: actives were taken first. Their share in the collection is about 4%.
TWEAK Fn14 block: inhibitors of TWEAK-Fn14 interaction signaling. 360,000 tested, 2% active. inhibition, % at 10 µM. TWEAK-stimulated Fn14 reporter cells, luciferase luminescence, 8 h; in the data active means inhibition above about 50%
Peg3 prom inh: inhibitors of Peg3 promoter; HeLa PEG-Prom luciferase reporter, luminescence, overnight; inhibition, % at 20 µM; AID 588405; 360,000 tested, 1.7% active;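 active means inhibition of at least 50% at 20 µM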
TROY signal inh: TROY signaling inhibition | Q293 LMP1-TROYcd NF-kB luciferase reporter, 4 h | inhibition, % at 10 µM | 360,000 tested, 0.98% active | AID 1347056;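 active means compounds whose plate-normalised and pattern-corrected inhibition of the luciferase reporter signal at the single screening dose is 50% or more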
HIF-2a block: HIF-2a inhibition; 786-0 RCC cells HIF-2a reporter, luciferase luminescence, overnight; inhibition, % at 18.8 µM; 360,000 tested, 0.72% active;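 active means inhibition of the luminescence signal of 40% or more relative to plate controls, in a single-dose primary screen at 18.75 µM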
KKLEB tox: CF airway cell cytotoxicity counter-screen; 360,000 tested, 0.36% active; AID 602141; activity change (cytotoxicity), % at 5 µM; KKLEB CF airway cells viability, ATPlite luminescence, overnight; hits give low values; cells stimulated with P. aeruginosa culture filtrate;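 active means corrected activity change at or below -50% at 5 µM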
CF NFkB inh: inhibitors of cystic fibrosis induced NF-kB; KKLEB NF-kB-GFP reporter, PAF-induced, GFP fluorescence overnight; inhibition, % at 5 µM; 360,000 tested, 0.86% active;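 active means at least 50% inhibition at 5 µM, scaled per plate between neutral and stimulator controls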;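 further: PAF is a Pseudomonas aeruginosa culture filtrate used as stimulus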
Mdm2 MdmX conf: confirmation of inhibitors of human Mdm2/MdmX interaction, set 2; shares compounds with HIF-2a block; SaOS-2 split-luciferase Mdm2/MdmX complementation, luminescence; inhibition, % at 8 µM; 740 tested, 99% active; AID 504601;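 active means mean inhibition of the luminescence signal across two replicates at or above 26 percent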
Target sequence (O15151 whole entry, looked up): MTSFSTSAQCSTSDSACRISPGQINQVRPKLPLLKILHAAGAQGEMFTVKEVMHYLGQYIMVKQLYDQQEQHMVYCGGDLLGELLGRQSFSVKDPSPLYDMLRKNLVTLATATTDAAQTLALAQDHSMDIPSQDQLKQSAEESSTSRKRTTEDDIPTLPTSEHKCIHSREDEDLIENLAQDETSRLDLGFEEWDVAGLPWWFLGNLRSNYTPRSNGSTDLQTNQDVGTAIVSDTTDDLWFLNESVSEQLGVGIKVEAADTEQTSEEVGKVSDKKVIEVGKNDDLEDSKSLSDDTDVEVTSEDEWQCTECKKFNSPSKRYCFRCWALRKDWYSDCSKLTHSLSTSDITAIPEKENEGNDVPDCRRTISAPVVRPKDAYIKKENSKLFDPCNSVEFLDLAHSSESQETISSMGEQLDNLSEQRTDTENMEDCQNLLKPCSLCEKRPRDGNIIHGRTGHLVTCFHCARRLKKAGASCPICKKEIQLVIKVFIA
Target sequence (Q00987 whole entry, looked up): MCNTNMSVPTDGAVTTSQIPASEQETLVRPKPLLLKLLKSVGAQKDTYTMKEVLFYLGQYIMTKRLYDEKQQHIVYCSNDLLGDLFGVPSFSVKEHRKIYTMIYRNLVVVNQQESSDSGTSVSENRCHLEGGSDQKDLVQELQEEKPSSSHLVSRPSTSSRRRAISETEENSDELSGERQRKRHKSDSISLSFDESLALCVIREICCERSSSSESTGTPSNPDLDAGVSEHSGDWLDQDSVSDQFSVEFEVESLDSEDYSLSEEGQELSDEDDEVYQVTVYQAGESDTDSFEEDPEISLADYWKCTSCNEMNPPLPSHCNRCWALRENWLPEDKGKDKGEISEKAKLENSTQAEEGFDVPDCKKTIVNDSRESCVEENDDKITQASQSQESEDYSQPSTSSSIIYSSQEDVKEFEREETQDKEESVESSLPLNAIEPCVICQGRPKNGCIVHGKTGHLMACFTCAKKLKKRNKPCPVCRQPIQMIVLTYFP
HIF-2a conf: HIF-2a inhibition, single concentration confirmation | inhibition, % at 18.8 µM | AID 651580 | 786-0 RCC cells, HIF-2a luciferase reporter luminescence, overnight | shares compounds with HIF-2a block | 1,800 tested, 56% active;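 active means mean inhibition across four replicates of at least 40 percent at the single tested concentration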
HIF-1a cs: counter-screen for HIF-2a inhibitors: HIF-1a inhibition in MiaPaCa-2 cells. MiaPaCa-2 HIF-1a luciferase reporter, desferoxamine, overnight. 1,800 tested, 72% active. AID 651589. inhibition, % at 18.8 µM. shares compounds with HIF-2a block;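 active means mean inhibition of the reporter signal across four replicates at the single tested dose of 50% or more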
Numbers stand for hits; i = inactive; nt = not tested or not shown.

SMILES	TWEAK Fn14 block	Peg3 prom inh	TROY signal inh	HIF-2a block	KKLEB tox	CF NFkB inh	HIF-2a conf	HIF-1a cs	others
O=C(Nc1nc(-c2ccccn2)cs1)c1ccc([N+](=O)[O-])o1	i	i	i	i	i	i	nt	nt
CCCCC(NC(=O)CCc1c(C)c2cc3c4c(oc3c(C)c2oc1=O)CCCC4)C(=O)O (configuration not stated)	i	i	i	52.7	i	i	54.7	i
CCn1c(COc2cccc3ccccc23)nnc1SCC(=O)OC1CCCCC1	i	i	i	58	i	i	i	i
COc1ccccc1-n1nnnc1SCC(=O)NC1CC1	i	i	i	i	i	i	nt	nt
COc1cccc(C(=O)Nn2c(C)nnc2-n2nc(C)cc2C)c1	i	i	i	i	i	i	nt	nt
C/C(=N\Nc1cc(C)nc(-c2ccccc2O)n1)c1ccccc1O	55	i	i	i	i	80	nt	nt	Mdm2 MdmX conf=73
O=C(COc1ccc(Cl)cc1Cl)NNC(=S)NCc1ccco1	i	i	i	i	i	i	nt	nt
Fc1ccc(Nc2cncc(-c3ccsc3)c2)cc1Cl	i	i	i	i	i	i	nt	nt
O=c1c(-c2ccc(Cl)cc2)coc2c(CN3CCCCC3)c(O)ccc12	i	i	i	i	i	i	nt	nt
Cc1ccc2nc(Cl)c(/C=N/NC(=O)[C@H]3C[C@@H]3c3ccccc3)cc2c1	i	i	i	i	i	i	nt	nt
Cc1ccc(N=c2c([N+](=O)[O-])nn(-c3ccc4c(c3)OCCO4)n2O)cc1F	100	i	91	70	i	i	84	94
CCOC(=O)c1c(C)n(-c2ccc(C)cc2)c2c(C(C(C)=O)C(=O)O)c(Br)c(O)c(O)c12 (configuration not stated)	i	i	i	i	i	i	nt	nt
O=C(CN1C(=O)C2CC=CCC2C1=O)Nc1cc(C(F)(F)F)ccc1N1CCCC1 (configuration not stated)	i	i	i	i	i	i	nt	nt
CCCCCCCCCCOC(=O)Cn1c(COc2ccc(Cl)cc2)[n+](C)c2ccccc21	i	98	i	i	i	i	nt	nt	Mdm2 MdmX conf=103
NC(=O)C(C(=O)/C=C/c1ccc(Cl)cc1)=C1SCCS1	51	61	i	i	i	i	nt	nt	Mdm2 MdmX conf=102
O=C(NCCN1C(=O)S/C(=C\c2ccc(Cl)c([N+](=O)[O-])c2)C1=O)C1=COCCO1	64	93	57	44	i	i	i	104
CCOC(=O)c1ccc2c(c1)N(CC)C(=O)c1ccccc1S2	i	i	i	i	i	i	nt	nt
CCOC(=O)/C(=C\c1ccccc1)C(=O)c1cc(C(C)=O)c(Nc2ccccc2)s1	70	104	i	95	i	i	88	107
CCC(OC(=O)c1ccc(S(C)(=O)=O)c([N+](=O)[O-])c1)C(=O)NC1C2CC3CC(C2)CC1C3 (configuration not stated)	100	96	i	81	-74	104	i	105
COc1ccc(C(=O)O)cc1S(=O)(=O)N1CCN(c2ccccn2)CC1	i	i	i	i	i	i	nt	nt
CCC(=O)N1CCN(c2ccc(NC(=O)c3ccc([N+](=O)[O-])o3)cc2Cl)CC1	i	114	i	94	-58	86	51	90
O=C(COC(=O)c1cc(=O)[nH]c2ccccc12)c1ccccc1	i	i	i	i	i	i	nt	nt
CC(=O)c1ccc(Nc2cc(C)nc3c(C)cc(C)cc23)cc1	i	103	i	59	i	i	i	85
Cc1cc(OCC(=O)Nc2cccc(S(=O)(=O)N3CCCCC3)c2)ccc1Cl	i	i	i	i	i	i	nt	nt
Cc1ccc(S(=O)(=O)C(NC(=O)c2ccccc2)=C(Cl)Cl)cc1	65	52	i	41	i	i	i	82
SMILES	TWEAK Fn14 block	Peg3 prom inh	TROY signal inh	HIF-2a block	KKLEB tox	CF NFkB inh	HIF-2a conf	HIF-1a cs	others
COc1ccc(C2c3ccc4ccccc4c3Oc3ncn(CCCO)c(=N)c32)cc1OC (configuration not stated)	i	i	i	i	i	i	nt	nt
COC(=O)C1=C(C(=O)OC)[C@@H]2N(C)c3ccccc3[C@@]23C[C@@H](C(=O)OC)N(C(=O)c2cccs2)C3=N1	i	i	i	i	i	i	nt	nt
CC(C)C(=O)N1CCN(c2ccc(NC(=O)c3ccc4c(c3)OCCO4)cc2)CC1	i	i	i	41.5	i	i	i	i
Cc1cccc(NC(=O)CNC(=O)Cn2ncc(Cl)c(Cl)c2=O)c1C	100.3	94.8	i	83.7	-61.2	91.7	nt	nt	Mdm2 MdmX conf=103.2
O=C(Cc1cccc2ccccc12)Nc1ccc(-c2cc3ccccc3oc2=O)cc1	i	i	58	53	i	i	68	52
Cc1nnc(SCC(=O)NC2(C#N)CCCCC2)n1N	i	i	i	i	i	i	nt	nt
CN1CCCC(OC(=O)c2cc(F)c(F)c(F)c2F)C1 (configuration not stated)	i	i	i	i	i	i	nt	nt
CCOC(=O)c1sc(NC(=O)c2cc(-c3ccc(C)cc3)nc3ccccc23)c(C#N)c1C	62	i	i	i	-62	i	nt	nt	Mdm2 MdmX conf=97
CN(C)Cc1c(O)ccc2c1O/C(=C\C=C\c1ccccc1)C2=O	i	i	i	i	i	i	nt	nt	Mdm2 MdmX conf=i
O=C(Nc1ccc(N2CCOCC2)c(Cl)c1)c1ccc([N+](=O)[O-])o1	i	105.9	i	81.4	i	74.4	i	77.1
COc1ccc(S(=O)(=O)N2CCOCC2)cc1NC(=O)c1ccc(=O)[nH]c1	i	i	i	i	i	i	nt	nt
NC(=O)CC(NC(=O)c1ccccc1)c1ccc(NCC2CC2)c([N+](=O)[O-])c1 (configuration not stated)	i	i	i	i	i	i	nt	nt
Cc1ccccc1C(=O)N1CCN(c2ccc(NC(=O)c3ccc4c(c3)OCCO4)cc2)CC1	73.0	i	i	60.4	i	i	i	71.5
Cc1c(CCC(=O)NCCCn2ccnc2)c(=O)oc2c(C)c3oc4c(c3cc12)CCCC4	i	i	i	47.3	i	i	63.2	58.8
O=C(CCCC(=O)N1CCN(c2ccccc2F)CC1)N1CCN(c2ccccc2F)CC1	i	i	i	i	i	i	nt	nt
N#Cc1cc2nc(O)c(O)nc2cc1[N+](=O)[O-]	i	i	i	i	i	i	nt	nt
COc1cccc(OC)c1C(=O)Nc1nnc(-c2ccc(F)cc2)s1	i	i	i	i	i	i	nt	nt
CC(=O)N(C)C1=C(N2CCOCC2)C(=O)c2ccccc2C1=O	74	83	i	i	i	i	nt	nt	Mdm2 MdmX conf=75
O=C(Nc1ccc(N2CCOCC2)cc1)c1cnccn1	81	59	60	53	i	i	71	i
Cc1c(CCC(=O)O)c(=O)oc2cc(OCc3cccc(F)c3)ccc12	i	i	i	i	i	i	nt	nt
CCC(=O)Nc1ccc(C(=O)Cn2ncc(Cl)c(Cl)c2=O)cc1	76	106	i	90	i	i	i	105
O=C1c2cccc3c([N+](=O)[O-])ccc(c23)C(=O)N1c1ccc(Cl)cn1	i	105.4	61.8	i	i	i	nt	nt	Mdm2 MdmX conf=103.0
COc1ccc(Cl)cc1NC(=O)c1cnc2sccn2c1=O	i	i	i	i	i	i	nt	nt

High-throughput results as filed in PubChem BioAssay.
